# Data: publication PMC5540273 (PLoS ONE, 2017)
# System: T1, PCTK2
# T1 construct: gene CDK17
# Conditions: concentration: 1 μM, replicates: in singlicate; n = 1
# 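Further: KINOMEscan kinase panel screen.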
row,SMILES,%Inh [%]
1,CCC(CC)(CC)n1cnc2c(N)ncnc21 [SKF-97620],0
2,Cc1ccc(NC(=O)c2cccc(C#N)c2)cc1-c1ccc(C(=O)Nc2ccncc2)cc1 [GSK1398463],0
3,CSc1nn2c(=O)cc(N3CCOCC3)nc2n1Cc1cccc(Cl)c1Cl [GSK2347225],0
4,FC(F)(F)c1cc(Nc2nccc(-c3c(-c4ccc(Cl)cc4)nn4ncccc34)n2)ccc1Cl [GW829351],0
5,CC(=O)Nc1n[nH]c2ncc(-c3ccccc3)cc12 [SB-548492],7
6,O=C(Nc1n[nH]c2nc(-c3ccco3)c(Br)cc12)c1ccc(CN2CCCC2)cc1.O=C(O)[C@H](O)[C@@H](O)C(=O)O [SB-742352],11
7,O=C(NCCCN1CCCC1=O)c1cnc(NCc2cc(Cl)ccc2Cl)nc1NC1CCNCC1,0
8,Nc1nccc2scc(-c3ccc4c(c3)CCN4C(=O)Cc3cc(F)ccc3F)c12 [GSK2587663],0
9,CN1CCC(n2cnc(-c3ccc(F)cc3)c2-c2ccnc(NC3CCNCC3)n2)CC1 [SB-229482],0
10,Oc1ccc2ncnc(Nc3ccc(OCc4ccccc4)cc3)c2c1 [GI262866],0
11,COc1ccc(NC(=O)c2ccc(-c3cc(-c4nnc(C)o4)ccc3C)cc2)cc1 [GW595885],0
12,CC(C)N1CCC(n2cnc(-c3ccc(F)cc3)c2-c2ccnc(N)n2)CC1 [SB-223132],0
13,COc1ccc(Nc2nccc(N3CCC(NC(=O)Nc4ccc5c(c4)OCO5)C3)n2)cc1 (stereo not shown) [GSK1379745],17
14,COC(=O)c1cccc(NC(=O)NCCNc2ccnc(Nc3ccc(F)cc3)n2)c1 [GSK1379883],0
15,COc1cc2c(Nc3cccc(NC(=O)c4ccccc4)c3)ncnc2cc1OCCCN1CCOCC1 [GSK223810],0
16,O=C(Nc1ccccc1)Nc1ccc(Oc2ccc3nccn3n2)cc1,2
17,Nc1nc(-c2ccccn2)c(-c2ccnc3ccccc23)s1 [GW548057],18
18,Cc1ccc(O)cc1Nc1cc(C(F)(F)F)nc2ccc(-c3ccncc3)cc12 [GW630823],2

row,SMILES,%Inh [%]
1,Fc1cccc(COc2ccc(Nc3ncnc4sc(-c5ccc[nH]5)cc34)cc2Cl)c1 [GW707818],22
2,Fc1cccc(COc2ccc(Nc3ncnc4cc[nH]c34)cc2Cl)c1,48
3,Nc1nc(-c2ccc3c(N)n[nH]c3c2)cc(N2CCC[C@@H](C(=O)Nc3ccccc3)C2)n1.O=C(O)C(F)(F)F.O=C(O)C(F)(F)F [GSK2288359],8
4,O=C(CCO)NCCn1ccc2ncnc(Nc3ccc(Oc4cccc(C(F)(F)F)c4)c(Cl)c3)c21,0
5,CNc1nccc(-c2c(-c3ccc(F)cc3)ncn2CCCN2CCOCC2)n1 [SB-222516],0
6,Cc1ccc(C)c(NC(=O)NCCNc2ccnc(Nc3ccc(F)cc3)n2)c1 [GSK1379878],0
7,CC(C)(C)c1ccc(-n2cnc3c(N)ncnc32)cc1 [SKF-97263],0
8,CS(=O)(=O)CCNCc1nc(-c2ccc3ncnc(Nc4ccc(OCc5cccc(F)c5)c(Cl)c4)c3c2)cs1.Cl [GW583340],16
9,CCCc1ccc(S(=O)(=O)NC2CCN(c3ccnc(Nc4ccc(OC)cc4)n3)C2)cc1 (stereo not shown) [GSK1379737],0
10,FC(F)(F)c1ccc(-c2nn3ncccc3c2-c2ccnc(Nc3cccc(C(F)(F)F)c3)n2)cc1 [GW828205],0
11,Cc1cccc(-c2nc(Nc3ccc4[nH]nnc4c3)c3ccccc3n2)n1 [GW867587],0
12,O=C(Nc1ccccc1F)NC1CCN(c2ccnc(Nc3ccc(F)cc3)n2)C1 (stereo not shown) [GSK1379722],0
13,COc1ccc(NC(=O)Nc2ccc(C)c(-c3ccc(C(=O)Nc4ccncc4)cc3)c2)cc1 [GSK1398475],0
14,Clc1ccc(-c2cc(-c3c[nH]nc3-c3ccccn3)ccn2)cc1 [GW681251],0
15,Clc1cc(Nc2ncnc3cc[nH]c23)ccc1OCc1ccccn1,19
16,CNc1nccc(-c2c(-c3ccc(F)cc3)ncn2C2CCN(C)CC2)n1 [SB-222903],0
17,c1ccc(-c2ccc3c(-c4ccnc(Nc5ccc6c(c5)OCCO6)n4)cnn3n2)cc1 [GW818941],7

# System: T2, PCTK3
# T2 construct: gene CDK18
# Conditions: concentration: 1 μM, replicates: in singlicate; n = 1
row,SMILES,%Inh [%]
1,CCC(CC)(CC)n1cnc2c(N)ncnc21 [SKF-97620],0
2,Cc1ccc(NC(=O)c2cccc(C#N)c2)cc1-c1ccc(C(=O)Nc2ccncc2)cc1 [GSK1398463],18
3,CSc1nn2c(=O)cc(N3CCOCC3)nc2n1Cc1cccc(Cl)c1Cl [GSK2347225],0
4,FC(F)(F)c1cc(Nc2nccc(-c3c(-c4ccc(Cl)cc4)nn4ncccc34)n2)ccc1Cl [GW829351],0
5,CC(=O)Nc1n[nH]c2ncc(-c3ccccc3)cc12 [SB-548492],4
6,O=C(Nc1n[nH]c2nc(-c3ccco3)c(Br)cc12)c1ccc(CN2CCCC2)cc1.O=C(O)[C@H](O)[C@@H](O)C(=O)O [SB-742352],0
7,O=C(NCCCN1CCCC1=O)c1cnc(NCc2cc(Cl)ccc2Cl)nc1NC1CCNCC1,10
8,Nc1nccc2scc(-c3ccc4c(c3)CCN4C(=O)Cc3cc(F)ccc3F)c12 [GSK2587663],20
9,CN1CCC(n2cnc(-c3ccc(F)cc3)c2-c2ccnc(NC3CCNCC3)n2)CC1 [SB-229482],10
10,Oc1ccc2ncnc(Nc3ccc(OCc4ccccc4)cc3)c2c1 [GI262866],13
11,COc1ccc(NC(=O)c2ccc(-c3cc(-c4nnc(C)o4)ccc3C)cc2)cc1 [GW595885],24
12,CC(C)N1CCC(n2cnc(-c3ccc(F)cc3)c2-c2ccnc(N)n2)CC1 [SB-223132],7
13,COc1ccc(Nc2nccc(N3CCC(NC(=O)Nc4ccc5c(c4)OCO5)C3)n2)cc1 (stereo not shown) [GSK1379745],32
14,COC(=O)c1cccc(NC(=O)NCCNc2ccnc(Nc3ccc(F)cc3)n2)c1 [GSK1379883],0
15,COc1cc2c(Nc3cccc(NC(=O)c4ccccc4)c3)ncnc2cc1OCCCN1CCOCC1 [GSK223810],22
16,O=C(Nc1ccccc1)Nc1ccc(Oc2ccc3nccn3n2)cc1,0
17,Nc1nc(-c2ccccn2)c(-c2ccnc3ccccc23)s1 [GW548057],16
18,Cc1ccc(O)cc1Nc1cc(C(F)(F)F)nc2ccc(-c3ccncc3)cc12 [GW630823],0

row,SMILES,%Inh [%]
1,Fc1cccc(COc2ccc(Nc3ncnc4sc(-c5ccc[nH]5)cc34)cc2Cl)c1 [GW707818],0
2,Fc1cccc(COc2ccc(Nc3ncnc4cc[nH]c34)cc2Cl)c1,10
3,Nc1nc(-c2ccc3c(N)n[nH]c3c2)cc(N2CCC[C@@H](C(=O)Nc3ccccc3)C2)n1.O=C(O)C(F)(F)F.O=C(O)C(F)(F)F [GSK2288359],0
4,O=C(CCO)NCCn1ccc2ncnc(Nc3ccc(Oc4cccc(C(F)(F)F)c4)c(Cl)c3)c21,0
5,CNc1nccc(-c2c(-c3ccc(F)cc3)ncn2CCCN2CCOCC2)n1 [SB-222516],0
6,Cc1ccc(C)c(NC(=O)NCCNc2ccnc(Nc3ccc(F)cc3)n2)c1 [GSK1379878],0
7,CC(C)(C)c1ccc(-n2cnc3c(N)ncnc32)cc1 [SKF-97263],30
8,CS(=O)(=O)CCNCc1nc(-c2ccc3ncnc(Nc4ccc(OCc5cccc(F)c5)c(Cl)c4)c3c2)cs1.Cl [GW583340],10
9,CCCc1ccc(S(=O)(=O)NC2CCN(c3ccnc(Nc4ccc(OC)cc4)n3)C2)cc1 (stereo not shown) [GSK1379737],0
10,FC(F)(F)c1ccc(-c2nn3ncccc3c2-c2ccnc(Nc3cccc(C(F)(F)F)c3)n2)cc1 [GW828205],0
11,Cc1cccc(-c2nc(Nc3ccc4[nH]nnc4c3)c3ccccc3n2)n1 [GW867587],0
12,O=C(Nc1ccccc1F)NC1CCN(c2ccnc(Nc3ccc(F)cc3)n2)C1 (stereo not shown) [GSK1379722],18
13,COc1ccc(NC(=O)Nc2ccc(C)c(-c3ccc(C(=O)Nc4ccncc4)cc3)c2)cc1 [GSK1398475],0
14,Clc1ccc(-c2cc(-c3c[nH]nc3-c3ccccn3)ccn2)cc1 [GW681251],12
15,Clc1cc(Nc2ncnc3cc[nH]c23)ccc1OCc1ccccn1,19
16,CNc1nccc(-c2c(-c3ccc(F)cc3)ncn2C2CCN(C)CC2)n1 [SB-222903],0
17,c1ccc(-c2ccc3c(-c4ccnc(Nc5ccc6c(c5)OCCO6)n4)cnn3n2)cc1 [GW818941],0
